PP1 inh: counter-screen for PP5 inhibitors: inhibitors of human PP1-alpha; inhibition, % at 6.7 µM; P62136; purified PP1alpha, OMFP fluorescence; AID 2235; 320,000 compounds, 0.9% hits;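 active means inhibition above the mean inhibition of all tested compounds plus 3 SD, computed separately for each screening campaign, cut at about 15% in these data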
GRK2 aptamer HTS: inhibitors of human GRK2 displacing RNA aptamer; P25098; AID 488847; bead flow cytometry, FAM-aptamer displacement from GRK2; inhibition of aptamer binding, % at 10 µM; 330,000 compounds, 0.59% hits;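 active means inhibition of aptamer binding above 40%, roughly 3 SD of noise, on plates passing a quality check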;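 further: median bead fluorescence of bound FAM aptamer so fluorescent compounds give negative values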
Target sequence (P25098 whole entry, looked up): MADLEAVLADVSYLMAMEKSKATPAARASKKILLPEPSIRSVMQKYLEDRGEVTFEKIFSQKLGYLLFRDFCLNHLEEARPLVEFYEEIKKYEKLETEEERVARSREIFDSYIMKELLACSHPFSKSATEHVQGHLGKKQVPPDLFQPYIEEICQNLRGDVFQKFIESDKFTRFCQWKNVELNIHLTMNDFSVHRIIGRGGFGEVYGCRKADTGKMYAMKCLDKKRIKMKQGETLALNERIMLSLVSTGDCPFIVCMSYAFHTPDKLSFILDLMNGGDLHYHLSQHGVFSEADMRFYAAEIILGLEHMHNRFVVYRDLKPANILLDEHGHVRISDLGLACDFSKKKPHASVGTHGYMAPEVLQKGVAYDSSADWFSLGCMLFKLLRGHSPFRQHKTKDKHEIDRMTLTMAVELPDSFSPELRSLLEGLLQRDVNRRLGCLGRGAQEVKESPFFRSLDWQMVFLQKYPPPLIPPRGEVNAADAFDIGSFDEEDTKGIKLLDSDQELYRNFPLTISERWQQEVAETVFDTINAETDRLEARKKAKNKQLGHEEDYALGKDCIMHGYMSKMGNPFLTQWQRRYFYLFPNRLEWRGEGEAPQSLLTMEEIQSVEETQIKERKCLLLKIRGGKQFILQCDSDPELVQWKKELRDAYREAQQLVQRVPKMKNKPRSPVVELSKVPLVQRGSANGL
NadD block: inhibitors of Staphylococcus aureus NadD. purified NadD enzyme, colorimetric absorbance read-out. inhibition, % at 20 µM. 360,000 compounds, 0.78% hits. AID 602399; in the data active means inhibition above about 26%
Granule exo inh: lytic granule exocytosis inhibition. inhibition, % at 10 µM. AID 651702. 360,000 compounds, 0.66% hits. TALL-104 LAMP-1 surface exposure, flow cytometry; cells stimulated with thapsigargin and PMA;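 active means inhibition above about 55%, limit read from the data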
B2AR ag: human beta-2 adrenergic receptor agonism by FAP. response, % (no concentration beside the values). AID 504454. 340,000 compounds, 0.43% hits. Am2.2-beta2AR cells, FAP receptor internalization, flow cytometry. P07550;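 active means response above a set limit, near 3 SD of response in nonfluorescent compounds, cut at about 42% in these data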
Granule exo CP1: blocks lytic granule exocytosis; shares compounds with Granule exo inh; TALL-104 cells, LAMP-1 externalization, flow cytometry; stimulated with PMA plus thapsigargin; inhibition, % at 10 µM; 1,500 compounds, 11% hits; in the data active means inhibition above about 60%
Large screens that a line does not name were inactive (follow-up assays come after a bar, where shown). The list is not random: actives were taken first. Their share in the collection is about 2.9%.

O=C(NCCCc1ccc(F)cc1)C1CCC(=O)N(CCN2CCOCC2)C1 (centres undefined)	none
O=C(COC(=O)[C@H](Cc1c[nH]c2ccccc12)NC(=O)c1ccc(Cl)cc1)Nc1ccc2c(c1)OCO2	Granule exo inh 69 | Granule exo CP1 78
CC(NCCCOc1cccc2ccccc12)c1ccccc1 (centres undefined)	Granule exo inh 61 | Granule exo CP1 inactive
O=C1CC2(CCCCCC2)Oc2ccccc21	Granule exo inh 63 (no result: GRK2 aptamer HTS) | Granule exo CP1 inactive
COC(=O)c1c(NC(=O)C2CC2)sc(C(=O)Nc2ccccc2)c1C	Granule exo inh 75 | Granule exo CP1 inactive
COCCn1c(SCC(=O)Nc2ccccc2OC)nc2c(oc3ccccc32)c1=O	Granule exo inh 65 | Granule exo CP1 inactive
CN(CC(=O)NCCc1ccc(F)cc1)Cc1ccc(Br)cc1	Granule exo inh 70 | Granule exo CP1 inactive
CC(=O)Nc1ccc(OCCOc2ccc(NC(C)=O)cc2)cc1	none
CCOC(=O)c1nnc(-c2ccc(C)cc2)nc1Oc1ccc(Cl)cc1Cl	none
CCc1ccc(CNC(=O)C2CCN(S(=O)(=O)N3CCCCC3)CC2)cc1	none (no result: PP1 inh, GRK2 aptamer HTS, B2AR ag)
OC(CNCC(c1ccc(Cl)cc1Cl)c1c[nH]c2ccccc12)c1ccccc1 (centres undefined)	Granule exo inh 100 | Granule exo CP1 88
C=CCSc1nnc(NC(=O)c2ccc(Cl)nc2)s1	none
Clc1ccc(-c2cc3nc(NCc4cccc(Cl)c4)ccn3n2)cc1	none (no result: PP1 inh, GRK2 aptamer HTS, B2AR ag)
CC(CC12CC3CC(CC(C3)C1)C2)NCc1ccccc1O (centres undefined)	Granule exo inh 61 | Granule exo CP1 inactive
CCOC(=O)c1nnc(-c2ccc(C)cc2)nc1Oc1ccccc1Cl	Granule exo inh 67.3 | Granule exo CP1 inactive
N/C(=N\OC(=O)c1ccc(Br)o1)c1ccccn1	none
COc1ccc(NC(=O)c2ccc3c(c2)NC(=O)CS3)cc1S(=O)(=O)Nc1ccc(Br)cc1	none
C[C@H](c1ccccc1)N1C[C@H](COCc2ccccc2)Oc2cc(N3CC[C@@H](N(C)C)C3)ccc2S1(=O)=O	Granule exo inh 61.9 (no result: PP1 inh, GRK2 aptamer HTS, B2AR ag) | Granule exo CP1 inactive
Cc1ccccc1Nc1nc(N)nc(COC(=O)c2ccc(S(=O)(=O)N(C)C)cc2)n1	Granule exo inh 63 | Granule exo CP1 inactive
CCCCCCCn1c2c(c(=N)c3ccccc31)CCC2	Granule exo inh 71 | Granule exo CP1 inactive
C[C@H](CO)N1C[C@H](C)[C@@H](CN(C)C(=O)NC2CCCCC2)Oc2ccc(NS(C)(=O)=O)cc2C1=O	Granule exo inh 73 (no result: PP1 inh) | Granule exo CP1 inactive
Cc1ccc(C(=O)N/C(=C\c2cccc([N+](=O)[O-])c2)C(=O)NC(Cc2ccccc2)C(=O)O)cc1 (centres undefined)	none
COc1cc(CN2CCCC(N3CCN(c4ccccc4C)CC3)C2)cc(Cl)c1O (centres undefined)	Granule exo inh 57.0 | Granule exo CP1 inactive
CCCCC[C@H](C)N1C[C@H](COCc2ccccc2)Oc2cc(N3CC[C@@H](N(C)C)C3)ccc2S1(=O)=O	Granule exo inh 63.6 (no result: PP1 inh, GRK2 aptamer HTS, B2AR ag) | Granule exo CP1 inactive
CCOc1ccc(CN2CCN(c3ncnc4scc(-c5ccccc5)c34)CC2)cc1	Granule exo inh 87.0 (no result: PP1 inh) | Granule exo CP1 inactive
Cc1cc(NCCCOC(C)C)n2c(nc3ccccc32)c1C#N	Granule exo inh 61.8 | Granule exo CP1 inactive
CCOC(=O)N1CCC(N2C(=O)c3ccccc3C2Nc2c(C)cccc2C)CC1 (centres undefined)	none
O=C(CNCc1ccc(Cl)cc1)Nc1cc(S(=O)(=O)N2CCCC2)ccc1Cl	Granule exo inh 77 (no result: PP1 inh, GRK2 aptamer HTS) | Granule exo CP1 inactive
CC(C)N1C(=O)/C(=C\c2nc3ccccc3c(=O)n2-c2ccccc2)c2ccccc21	none
COc1ccccc1NC(=O)Cn1cnc2sc(C(=O)Nc3cc(OC)c(OC)c(OC)c3)c(C)c2c1=O	none
CCCCC[C@@H](C)N1C[C@@H](COCc2ccccc2)Oc2cc(N3CC[C@@H](O)C3)ccc2S1(=O)=O	none (no result: PP1 inh, GRK2 aptamer HTS, B2AR ag)
Cc1csc(NC(=O)Cc2c[nH]c3ccccc23)n1	none
COc1ccc(CCNCCC(c2ccccc2)c2ccccc2)cc1OC	none (no result: PP1 inh, GRK2 aptamer HTS, B2AR ag)
Cc1ccc2nc(-c3ccc(NC(=O)Cc4cccs4)cc3)[nH]c2c1	Granule exo inh 68 | Granule exo CP1 inactive
CCOC(=O)c1csc(NC(=O)c2ccc3c(c2)OCCO3)n1	none
Cc1ccc(-n2nc3c(N4CCC(C(=O)NCc5cccc(F)c5)CC4)nnc(C)c3c2C)cc1	Granule exo inh 59.0 | Granule exo CP1 inactive
O=C1[C@H](Cc2ccccc2)NCCCC[C@H](c2ccco2)N1Cc1ccccc1	none (no result: PP1 inh, GRK2 aptamer HTS)
CN(CC(=O)Nc1ccc(Cl)cc1)CC(=O)Nc1cc(Cl)ccc1C#N	none
CCCCC[C@@H](C)N1C[C@H](COCc2ccccc2)Oc2cc(N3CC[C@@H](N(C)C)C3)ccc2S1(=O)=O	Granule exo inh 74.4 (no result: PP1 inh, GRK2 aptamer HTS, B2AR ag) | Granule exo CP1 72.0
CN(CCc1ccccc1)C(=O)c1cccc(NC(=O)Cc2cccc([N+](=O)[O-])c2)c1	none (no result: PP1 inh)
Fc1cccc(Cc2c(-c3ccco3)nc3c4ccccc4ccn23)c1	Granule exo inh 87 (no result: PP1 inh, GRK2 aptamer HTS, B2AR ag) | Granule exo CP1 inactive
CSc1ccc2c(c1)C(N1CCN(C)CC1)Cc1ccc(F)cc1S2 (centres undefined)	Granule exo inh 69 | Granule exo CP1 inactive
O=c1c2ccc(F)cc2sn1-c1ccccc1	Granule exo inh 71 (no result: PP1 inh, GRK2 aptamer HTS, B2AR ag) | Granule exo CP1 100
COc1ccc(OC)c(NC(=O)Nc2ccc(O)c3ccccc23)c1	Granule exo inh 82 | Granule exo CP1 inactive
COc1cc(-c2[nH]ncc2CN2CCN(c3cccc(C)n3)CC2)cc(OC)c1OC	none
COc1ccccc1-c1cc(C(F)(F)F)nc(S(=O)(=O)CCCC(=O)Nc2cc(C)on2)n1	none
Cc1cccc(OCCn2c(=S)[nH]c3ccccc32)c1	none
Cc1oc(-c2ccc(Cl)cc2)nc1CS(=O)CC(=O)NCCN1CCCC1 (centres undefined)	Granule exo inh 56 | Granule exo CP1 inactive
COc1ccc(S(=O)(=O)N2CCN(C(=O)CCNC(=O)c3ccccc3Cl)CC2)cc1	none
CN(C)S(=O)(=O)Nc1ccc(Cc2ccncc2)cc1	none (no result: PP1 inh, GRK2 aptamer HTS, B2AR ag)
Cc1onc(-c2ccccc2)c1C(=O)OCC(=O)NC(C)c1ccc(Cl)cc1 (centres undefined)	none
CCn1c2c(c3cc(OCC(C)C)ccc31)CCCC2=O	Granule exo inh 57.8 | Granule exo CP1 inactive
Cc1cccc(-c2nc(CS(=O)CC(=O)NCCc3ccc(Cl)cc3)c(C)o2)c1 (centres undefined)	Granule exo inh 58 | Granule exo CP1 inactive
CC(=O)Nc1ccc(NC(=S)NC(=O)/C=C/c2ccc(Cl)cc2)cc1	none
CCOc1ccc(CCN2C(=O)C(=O)N([C@@H](CC(C)C)CN3CCC[C@@H]3CN3C(=O)C(=O)NC[C@@H]3Cc3ccccc3)C[C@@H]2CC(C)C)cc1	none (no result: PP1 inh, GRK2 aptamer HTS)
O=C(NCc1ccccc1)C1=C[C@@H](c2ccc(Br)cc2)C[C@@H](OCCCCO)O1	none (no result: GRK2 aptamer HTS)
Oc1cc(OCc2ccccc2)ccc1-c1[nH]ncc1-c1ccccc1	Granule exo inh 100.1 | Granule exo CP1 inactive
COc1ccc(NC(=O)c2ccncc2)cc1S(=O)(=O)N1CCCCC1	none (no result: PP1 inh, GRK2 aptamer HTS, B2AR ag)
Nc1c(C(=O)c2ccccc2)sc2nsc(SCCN3CCCC3)c12	Granule exo inh 64.0 | Granule exo CP1 inactive
Cc1ccccc1NC(=O)CCCN1C(=O)C2CC=CCC2C1=O (centres undefined)	none
COc1ccc(-c2cn[nH]c2-c2ccc(OCc3ccccc3)cc2O)cc1OC	Granule exo inh 64.2 | Granule exo CP1 inactive
CCN(CC)CCn1c(=S)[nH]c2ccc(Br)cc2c1=O	none
O=C(Nc1ccc(S(=O)(=O)N2CCCC2)cc1)c1ccc(Br)o1	Granule exo inh 80 | Granule exo CP1 inactive
